Screening results: PubChem, National Center for Advancing Translational Sciences (NCATS)
Hits are enriched below; roughly 12% of the tested compounds scored in any of these assays.
Sfp inh – Sfp phosphopantetheinyl transferase inhibition. Q9F4F7. Biochemical Sfp PPTase activity, qHTS. Potency, µM, for the others: largest response in the series, negative = inhibition, actives largely listed as inhibitors. actives 3.5% (n = 310,000);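 also: the enzyme is Sfp with the accession as filed and its product quenches rhodamine fluorescence; 0% = enzyme reaction without inhibitor and -100% = no enzyme wells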
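After 15 min at room temperature with compound, 15 nM Sfp received 5 uM rhodamine-CoA plus 12.5 uM BHQ-2-ybbR (50 mM Hepes pH 7.6, 10 mM MgCl2). Rate came from the fluorescence difference over 30 min, ex 525/em 598 nm.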
G9a inh – G9a (human) methyltransferase inhibition; Q96KQ7; G9a H3K9 monomethylation, AlphaScreen, 2 h; Potency, µM (top dose mostly 102 µM), inactives show top-dose activity, negative = inhibition, most hits filed as inhibitors; actives 8.8% (n = 350,000); AID 504332; also: % is scaled to controls: 0 for no effect and ±100 for the full control effect; nearly all actives have a fitted effect of over 75% in size
Target sequence (Q96KQ7 913-1193 limits assumed): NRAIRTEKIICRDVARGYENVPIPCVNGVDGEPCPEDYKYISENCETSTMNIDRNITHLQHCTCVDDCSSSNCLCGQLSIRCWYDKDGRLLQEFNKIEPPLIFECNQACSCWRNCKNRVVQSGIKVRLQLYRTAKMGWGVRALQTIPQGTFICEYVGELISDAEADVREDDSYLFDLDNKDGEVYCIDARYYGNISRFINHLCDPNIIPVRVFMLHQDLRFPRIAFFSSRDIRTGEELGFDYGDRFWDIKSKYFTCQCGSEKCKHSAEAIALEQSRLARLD
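Chemiluminescent proximity detection of H3K9 monomethylation, read after 10 min bead incubation in the dark. Reaction: 20 nM G9a, 500 nM biotin-H3K9 peptide, 20 uM SAM cofactor, 2 h, room temperature, following 15 min enzyme-compound preincubation.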
PLK1 PBD block – blocks phosphopeptide binding to human PLK1 polo-box domain; Plk1 PBD binding of FITC phosphopeptide, fluorescence polarization; P53350; AID 720504; Potency, µM, without a hit: max response, negative = inhibition, usual class: inhibitors; actives 2.8% (n = 360,000); also: series mostly up to about 57 µM; % is scaled to controls: 0 for no effect and ±100 for the full control effect; nearly all actives have a fitted effect of over 65% in size
JMJD2A Tudor – blocks the human JMJD2A Tudor domain; O75164; actives 4.4% (n = 390,000); Potency, µM (highest dose often 114 µM), for the others: at the highest dose activity change, negative = inhibition, actives largely listed as inhibitors; AlphaScreen JMJD2A-Tudor / H3K4me3 peptide binding; also: % is scaled to controls: 0 for no effect and ±100 for the full control effect; nearly all actives have a fitted effect of over 50% in size
HP1b binding inh – inhibitors of HP1-beta chromodomain binding to methylated histone tails. actives 0.56% (n = 390,000). Potency, µM (top dose mostly 114 µM), for the others: at the top dose activity change, negative = inhibition, most hits filed as inhibitors. AID 540317. AlphaScreen HP1-beta / biotin-H3K9me3 peptide binding; also: nearly all actives have a fitted effect of over 70% in size
Target sequence (P83916 whole entry, looked up): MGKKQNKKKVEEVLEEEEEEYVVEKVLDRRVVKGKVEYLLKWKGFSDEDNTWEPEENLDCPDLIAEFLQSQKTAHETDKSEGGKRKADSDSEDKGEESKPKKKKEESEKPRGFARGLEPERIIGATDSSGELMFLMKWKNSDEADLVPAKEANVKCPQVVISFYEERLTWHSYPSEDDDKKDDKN
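HP1-beta protein (50 nM final) preincubated 30 min at room temperature with biotinylated H3(1-18)K9me3 peptide (50 nM) in PBS pH 7.4, 0.01% Tween-20, then compound added for 30 min. AlphaScreen streptavidin donor/nickel chelate acceptor beads (10 ug/mL final), 30 min dark, luminescence read.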
BAZ2B inh – inhibitors of human BAZ2B bromodomain; Potency, µM (doses to about 114 µM), for the others: at the highest dose activity change, negative = inhibition, actives largely listed as inhibitors; AlphaScreen BAZ2B-H3K14Ac peptide displacement; actives 4.4% (n = 360,000); Q9UIF8; also: % is scaled to controls: 0 for no effect and ±100 for the full control effect; nearly all actives have a fitted effect of over 60% in size
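BAZ2B 50 nM plus b-H3(5-23)K14Ac 50 nM, PBS pH 7.4/0.01% Tween-20, 30 min RT; compound added (max 110 uM), 30 min RT; streptavidin donor/Ni-chelate acceptor beads 10 ug/mL final, 20 min dark; AlphaScreen read.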
* hit, by the source's call; [ ] = remark or other dose. Calls follow the shape of the dose curve; as a rule, active = well fitted curve in the direction sought with a large enough effect; inconclusive = small, poorly fitted or top-dose-only effect, or another doubt; inactive = no such curve, though single readings can be large; an effect the other way counts as inactive or inconclusive. Potency is read from the fitted curve at half-maximal effect.

Results for O=C([C@@H]1Cc2ccccc2CN1)N1CCN(Cc2ccccc2)CC1 ?
Sfp inh: -8%; G9a inh: 32µM*; PLK1 PBD block: 2%; JMJD2A Tudor: -4%; HP1b binding inh: 42%; BAZ2B inh: 79µM*

How did CCOC(=O)[C@H]1[C@H]2COc3ccc(C)cc3[C@@H]2N2C(=O)[C@@H](C)NC(=O)[C@@]12C do in these assays?
G9a inh: 4%[0.501 µM]; PLK1 PBD block: 4%; JMJD2A Tudor: -17%; HP1b binding inh: 30%; BAZ2B inh: 10%

Results for COc1ccc2c(c1)CCc1sc(NC(=O)c3ccc(C)cc3)nc1-2 ?
Sfp inh: 5%; G9a inh: 6%; PLK1 PBD block: -13%; JMJD2A Tudor: -16%; HP1b binding inh: 23%; BAZ2B inh: -20%

How did O=S(c1cc(Cl)cc(Cl)c1O)c1cc(Cl)cc(Cl)c1O do in these assays?
Sfp inh: -16%; G9a inh: inconclusive; PLK1 PBD block: inconclusive

How did O=C(O)CN1C(=O)C2C3CC(C2C1=O)C1C(c2ccc(Cl)cc2)c2sc(=O)[nH]c2SC31 (stereo not given) do in these assays?
Sfp inh: -22%; G9a inh: 50µM*; PLK1 PBD block: -16%; JMJD2A Tudor: -17%; HP1b binding inh: -1%; BAZ2B inh: -26%

What do the screens show for `CCc1cccc(NC(=O)CSc2nc3ccsc3c(=O)n2CC)c1`?
G9a inh: 4%[59 µM]; JMJD2A Tudor: -10%; HP1b binding inh: 25%; BAZ2B inh: 7%

What do the screens show for `COc1ccc(NC(=O)c2cccnc2)cc1`?
Sfp inh: 33%; G9a inh: 51%; PLK1 PBD block: -9%; JMJD2A Tudor: -8%; HP1b binding inh: 30%; BAZ2B inh: 6%

What do the screens show for `CCOc1ccc(-c2nn[nH]n2)cc1`?
Sfp inh: 2%; G9a inh: -30%[2.33 µM]; PLK1 PBD block: 27µM*; JMJD2A Tudor: 50µM*; HP1b binding inh: 14%; BAZ2B inh: inconclusive

Results for Cc1cc(OCC(=O)NCCO)cc(C)c1Cl ?
Sfp inh: -11%; G9a inh: -7%[59 µM]; PLK1 PBD block: -6%; JMJD2A Tudor: 89µM*; HP1b binding inh: 15%; BAZ2B inh: 8%

How did COc1ccc(NC(=O)N2CCCC3(CCN(C(=O)c4cccc(F)c4)CC3)C2)cc1 do in these assays?
Sfp inh: 0%; G9a inh: 0%[12.7 µM]

Results for COC(=O)c1c(NC(=O)CCCOc2ccc(C)cc2)sc2c1CCCC2 ?
G9a inh: 14µM*; JMJD2A Tudor: 29%; HP1b binding inh: 39%; BAZ2B inh: 5%

What do the screens show for `CC(C)(C)C(=O)NCCc1nc2ccccc2n1CC(=O)c1ccc(Cl)cc1`?
Sfp inh: -5%; G9a inh: inconclusive; PLK1 PBD block: -7%; JMJD2A Tudor: -15%; HP1b binding inh: 37%; BAZ2B inh: -2%

How did O=C(NCc1cccc(Cl)c1)c1cccc(S(=O)(=O)N2CCCCC2)c1 do in these assays?
G9a inh: 10%[12.7 µM]; PLK1 PBD block: -1%; JMJD2A Tudor: -8%; HP1b binding inh: 44%; BAZ2B inh: -3%

Results for Cc1n(-c2ccccc2)c2ccc(Cl)cc2[n+]1CCO ?
Sfp inh: -9%; G9a inh: 8.9µM*; PLK1 PBD block: -7%; JMJD2A Tudor: inconclusive; HP1b binding inh: -20%; BAZ2B inh: -17%

What do the screens show for `O=C(N[C@@H](Cc1ccccc1)C(=O)NC1CCCCCC1)c1ccco1`?
Sfp inh: -4%; G9a inh: -8%; PLK1 PBD block: -2%; JMJD2A Tudor: 6%; HP1b binding inh: 22%; BAZ2B inh: 10%

Results for Cc1cc(C)c(C#N)c(SCc2nnc(-c3ccccc3)o2)n1 ?
Sfp inh: -11%; G9a inh: -9%[59 µM]; PLK1 PBD block: -15%; JMJD2A Tudor: 1%; HP1b binding inh: 39%; BAZ2B inh: 21%

How did COCCNC(=S)NCc1cccs1 do in these assays?
Sfp inh: 2%; G9a inh: 28µM*; PLK1 PBD block: -4%; JMJD2A Tudor: -1%; HP1b binding inh: 18%; BAZ2B inh: -5%

What do the screens show for `C#CCOCCOCCOCCNc1nc(N2CCN(C(=O)CCCCCCCCCCNC(=O)[C@H]([C@@H](C)CC)n3cc(CCCCCN)nn3)CC2)nc(N2CCN(C(=O)CCCCCCCCCCNC(=O)[C@H](CO)n3cc(CCCCCN)nn3)CC2)n1`?
G9a inh: 1%[2.33 µM]; PLK1 PBD block: -3%; JMJD2A Tudor: inconclusive; HP1b binding inh: -20%; BAZ2B inh: inconclusive

What do the screens show for `CCn1c2ccccc2c2cc(/C=C(/C#N)C(N)=S)ccc21`?
PLK1 PBD block: -2%; JMJD2A Tudor: 20µM*; HP1b binding inh: inconclusive

What do the screens show for `O=C(NCCOc1ccccc1)C1CCCCC1`?
Sfp inh: 12%; G9a inh: 0%; PLK1 PBD block: 4%; JMJD2A Tudor: -11%; HP1b binding inh: 37%; BAZ2B inh: -3%

What do the screens show for `Cc1nc(N2CCCC2)ncc1C(=O)NCc1cccc(Cl)c1`?
G9a inh: 15%[59 µM]; JMJD2A Tudor: 4%; HP1b binding inh: 20%; BAZ2B inh: -4%

What do the screens show for `Cc1cccc(/C=N/n2c(-c3ccccn3)n[nH]c2=S)c1`?
Sfp inh: inconclusive; G9a inh: 1.4µM*; BAZ2B inh: 11µM*

Results for CCOC(=O)C(Cc1ccccc1)NC(=O)CCc1nnc2ccc(N3CCCC3)nn12 (stereo not given) ?
Sfp inh: 6%; G9a inh: 1%; PLK1 PBD block: 24µM*; JMJD2A Tudor: inconclusive; HP1b binding inh: 12%; BAZ2B inh: -13%
